Measurements: PubChem BioAssay
Inconclusive results are not listed. The source made the active and inactive calls. Unless noted, no rule for the calls is given here.

How the values were obtained:
[1] = yeast TOR pathway RPL19A-GFP modulators, primary screen, cell-based, S. cerevisiae, multiplex flow cytometry (AID 1862; in the data active = percent of DMSO control GFP below about 86%;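 also: lower values mimic rapamycin by blocking the RPL19A rise seen in DMSO cells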); conditions: S. cerevisiae RPL19A-GFP strain, flow cytometry fluorescence, 3 h; at 10 µM; stronger effect = lower value
[2] = modulators of MEP2-GFP levels in yeast, primary screen, S. cerevisiae, multiplex flow cytometry (AID 1867;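 active = GFP response, as percent of the DMSO control, above the screen-wide mean plus 3 SD, about 139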;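 also: median GFP channel fluorescence of barcode-gated MEP2-GFP cells measured by flow cytometry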); conditions: S. cerevisiae MEP2-GFP strain, 3 h, at 10 µM, stronger effect = higher value
[3] = modulators of CIT2-GFP expression in yeast, primary screen, S. cerevisiae, GFP fusion, multiplex flow cytometry (AID 1870;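 active = percent response above a set limit, the screen-wide mean plus 3 SD, cut at about 130% in these data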;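 also: barcoded CIT2-GFP strain pooled with four other GFP strains with rapamycin as positive control; median GFP fluorescence per well over plate mean of DMSO wells so 100% = DMSO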); conditions: 3 h, at 10 µM, stronger effect = higher value
[4] = modulators of LAP4-GFP expression in yeast, primary screen, S. cerevisiae, multiplex flow cytometry (AID 1873;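 active = GFP signal, as percent of the solvent control, above the screen mean plus 3 SD, about 149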); conditions: 3 h, at 10 µM, stronger effect = higher value
[5] = modulators of AGP1-GFP expression in yeast TOR pathway, primary screen, cell-based, multiplex flow cytometry, S. cerevisiae (AID 1887;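 active = GFP signal above the screen-wide mean plus 3 SD, that is over about 124.5% of the solvent control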;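 also: AGP1-GFP fusion strain of S. cerevisiae within a five-strain barcoded multiplex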); conditions: 3 h, at 10 µM, stronger effect = higher value
[6] = inhibitors of CD8+ T cell-vesicle binding, pilot screen, LFA-1/ICAM-1 modulator project, MLPCN validation set, flow cytometry (AID 2523;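 active = response below a set limit, under 55% cells CD8-positive and vesicle-bound, and CD8 cells' 90th-percentile brightness under 279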;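 as to vesicle binding response: mean PE anti-B7-1 fluorescence of CD8+ cells relative to row control; 100% = QL9-loaded vesicles with DMSO vehicle in the same plate row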); conditions: 2C mouse CD8+ T cells, at 7 µM, stronger effect = lower value; double positive events: measured here: CD8+/vesicle+ event percentage
[7] = molecular target: Integrin beta-1 (Homo sapiens) + Integrin alpha-4 (Homo sapiens) (UniProt P13612+P05556); assay: inhibition of HUTS-21 binding to VLA-4, pilot screen, VLA-4 allosteric modulator project, U937 cells, HUTS-21 mAb, flow cytometry, validation set (AID 2674;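 active = inhibition above 50%, about 3 SD of the validation set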;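 also: antibody binding induced by the VLA-4 ligand LDV present at three times its Kd; 0% = LDV ligand with antibody and no compound and 100% = antibody without LDV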); conditions: HUTS-21 LIBS mAb binding, at 6.7 µM, stronger effect = higher value
[8] = superoxide lowering in aged yeast cells, pilot screen, validation compound set (AID 2706;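 active = superoxide response below 65% of plate, a cut near 3 SD across the whole screen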;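 also: yeast exposed to compound for one week at 30 degrees C before staining; 100% = mean of all compound wells on the same plate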); conditions: S. cerevisiae aging, superoxide DHE fluorescence; at 10 µM; stronger effect = lower value
[9] = molecular target: Beta-adrenergic receptor kinase 1 (Homo sapiens) (UniProt P25098); assay: GRK2 binders displacing RNA aptamer, biochemical, validation, human GRK2, bead flow cytometry (AID 488806;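 active = aptamer binding inhibition above 30%, about 3 SD of noise from non-fluorescent compounds; inactive = inhibition at or below 30%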); conditions: bead-bound GRK2, FAM-aptamer displacement, at 10 µM, stronger effect = higher value
[10] = molecular target: Beta-2 adrenergic receptor (Homo sapiens) (UniProt P07550); assay: beta2AR agonists driving receptor internalization, pilot screen, cell-based, FAP fluorogen, flow cytometry, validation set (AID 504459;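 active = percent response above 42, roughly 3 SD of non-fluorescent test compounds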;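 also: agonist-driven loss of surface beta2AR via internalization measured by FAP dye flow cytometry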); conditions: Am2.2-beta2AR cells, FAP surface receptor flow cytometry; at 10 µM; stronger effect = higher value
[11] = molecular target: AP-2 complex subunit beta (Homo sapiens) (UniProt P63010); assay: inhibitors of arrestin peptide binding to AP2, pilot screen, biochemical, validation set, GST-AP2 beads, flow cytometry (AID 504541;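 active = inhibition above 54%, about 3 SD of non-fluorescent compounds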;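 also: AP2 carries R879A mutation and is captured from E. coli lysate; bead-bound FITC arrestin peptide fluorescence measuring arrestin peptide binding to AP2; 0% = DMSO wells and 100% = excess unlabeled arrestin peptide control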); conditions: FITC arrestin peptide, at 10 µM, stronger effect = higher value
[12] = yeast V-ATPase proton transport modulators, S. cerevisiae, pHLuorin, HTS validation (AID 504600; in the data active = response above about 15%;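 also: plate controls were DMSO for no effect and reference compound for full effect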); conditions: S. cerevisiae pHLuorin cytosolic pH, at 10 µM, stronger effect = higher value
[13] = test system: anti-desmoglein-3 scFv antibody binding to human DSG3; assay: inhibitors of anti-DSG3 scFv binding to DSG3, pilot screen, biochemical, validation compound set, bead-based, flow cytometry (AID 588368;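 active = binding below the plate cutoff, the plate median minus 3 SD, with a reading above zero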;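 also: signal is the median channel fluorescence of bead-bound GFP antibody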); conditions: Protein G beads, DSG3-Fc, scFv-GFP binding, at 10 µM, stronger effect = lower value
[14] = test system: Botulinum neurotoxin type F light chain protease (Clostridium botulinum); assay: Botulinum neurotoxin type F light chain protease inhibition, multiplex microsphere flow cytometry, validation set (AID 588459); conditions: multiplex microsphere protease substrate cleavage assay, at 10 µM, stronger effect = higher value
[15] = molecular target: Botulinum neurotoxin type A (Clostridium botulinum) (UniProt P0DPI0); assay: BoNT/A light chain protease inhibitors, biochemical, multiplex microsphere flow cytometry, validation set (AID 588460); conditions: at 10 µM, stronger effect = higher value
[16] = molecular target: Lethal factor (Bacillus anthracis) (UniProt P15917); assay: Lethal factor protease inhibitors, Bacillus anthracis, multiplex microsphere cleavage assay, validation set (AID 588461); conditions: flow cytometry, at 10 µM, stronger effect = higher value
[17] = inhibitors of fungal efflux pumps CDR1, CDR2, MDR1, pilot screen, validation compound set, multiplex, phenotypic (AID 588506;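 active = efflux inhibition above 0.42, the validation set average plus 4 SD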;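 also: Nile Red retained in cells so higher fluorescence means more efflux inhibition; 0 = negative control wells and 1 = enniatin B 25 µM full block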); conditions: S. cerevisiae pump-expressing triplex, Nile Red efflux flow cytometry; at 10 µM; stronger effect = higher value
[18] = molecular target: ATP-binding cassette sub-family B member 6 (Homo sapiens) (UniProt Q9NP58); assay: ABCB6 transporter inhibitors, pilot screen, K562-ABCB6 cells, flow cytometry, validation set (AID 588550;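 active = inhibition above the screen-wide mean plus 3 SD, about 51%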;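 also: 0% = DMSO wells and 100% = benzethonium chloride 70 µM positive control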); conditions: K562-ABCB6 porphyrin accumulation, 1 h, at 10 µM, stronger effect = higher value
[19] = promoters of myeloid differentiation in arrested cells, primary screen, cell-based, GFP/MAC1 double positive, flow cytometry, validation set (AID 588685;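 active = differentiation response of at least 50%, scaled between solvent and reference control, from cells with both markers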;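 also: compound exposure lasts four days before antibody staining and flow analysis; 0% = DMSO wells and 100% = 5 µM fulvestrant positive control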); conditions: ER-HoxA9 marrow cells, stronger effect = higher value

Integrin beta-1 (Homo sapiens) + Integrin alpha-4 (Homo sapiens), sequence (P05556 whole entry, looked up): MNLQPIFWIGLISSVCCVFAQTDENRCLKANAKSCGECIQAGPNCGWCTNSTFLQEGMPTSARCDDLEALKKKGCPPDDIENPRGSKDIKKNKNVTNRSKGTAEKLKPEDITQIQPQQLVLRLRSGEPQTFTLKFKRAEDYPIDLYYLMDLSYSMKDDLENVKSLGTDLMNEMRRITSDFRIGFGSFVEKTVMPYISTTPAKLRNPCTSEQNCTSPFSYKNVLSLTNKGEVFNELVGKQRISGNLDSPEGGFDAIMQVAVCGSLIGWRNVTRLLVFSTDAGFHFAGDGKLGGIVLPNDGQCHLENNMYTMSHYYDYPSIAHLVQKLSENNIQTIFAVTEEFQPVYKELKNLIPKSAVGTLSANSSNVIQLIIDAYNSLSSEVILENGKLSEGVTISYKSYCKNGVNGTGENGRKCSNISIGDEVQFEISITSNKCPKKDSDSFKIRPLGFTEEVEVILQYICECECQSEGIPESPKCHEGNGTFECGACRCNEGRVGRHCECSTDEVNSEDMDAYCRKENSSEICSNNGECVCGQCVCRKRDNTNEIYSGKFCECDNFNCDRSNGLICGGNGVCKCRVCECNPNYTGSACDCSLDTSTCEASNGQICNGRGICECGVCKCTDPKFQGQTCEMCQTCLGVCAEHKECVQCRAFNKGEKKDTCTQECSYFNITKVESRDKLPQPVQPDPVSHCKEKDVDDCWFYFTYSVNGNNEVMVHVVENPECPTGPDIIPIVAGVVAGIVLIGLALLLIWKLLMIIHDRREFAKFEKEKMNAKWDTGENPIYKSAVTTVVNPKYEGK
Integrin beta-1 (Homo sapiens) + Integrin alpha-4 (Homo sapiens), sequence (P13612 whole entry, looked up): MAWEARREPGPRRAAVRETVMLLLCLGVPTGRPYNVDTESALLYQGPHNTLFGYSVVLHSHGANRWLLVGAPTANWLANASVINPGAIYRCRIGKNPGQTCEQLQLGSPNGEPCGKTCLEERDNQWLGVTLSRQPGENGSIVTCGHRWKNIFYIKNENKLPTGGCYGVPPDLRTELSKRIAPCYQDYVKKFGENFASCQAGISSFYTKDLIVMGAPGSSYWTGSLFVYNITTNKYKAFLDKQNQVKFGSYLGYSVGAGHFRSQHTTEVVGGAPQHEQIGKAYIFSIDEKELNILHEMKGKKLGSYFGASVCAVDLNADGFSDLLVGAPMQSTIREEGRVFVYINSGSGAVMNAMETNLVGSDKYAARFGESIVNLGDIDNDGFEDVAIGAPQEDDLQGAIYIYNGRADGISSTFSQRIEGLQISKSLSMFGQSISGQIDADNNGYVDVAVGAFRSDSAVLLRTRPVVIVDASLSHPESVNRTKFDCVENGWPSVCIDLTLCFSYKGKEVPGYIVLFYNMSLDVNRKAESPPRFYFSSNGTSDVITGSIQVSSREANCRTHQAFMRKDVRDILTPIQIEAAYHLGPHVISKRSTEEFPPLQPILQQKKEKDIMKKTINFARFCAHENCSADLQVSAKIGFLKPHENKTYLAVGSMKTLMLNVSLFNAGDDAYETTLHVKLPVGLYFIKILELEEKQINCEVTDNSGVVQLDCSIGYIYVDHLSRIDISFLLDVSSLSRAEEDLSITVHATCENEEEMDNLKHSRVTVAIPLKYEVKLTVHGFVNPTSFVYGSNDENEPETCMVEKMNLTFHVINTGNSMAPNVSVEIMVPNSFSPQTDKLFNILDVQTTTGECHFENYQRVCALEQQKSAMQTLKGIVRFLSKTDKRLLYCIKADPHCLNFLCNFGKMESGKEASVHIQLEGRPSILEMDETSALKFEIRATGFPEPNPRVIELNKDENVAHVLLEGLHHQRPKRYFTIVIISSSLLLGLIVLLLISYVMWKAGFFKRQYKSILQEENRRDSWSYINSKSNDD
Botulinum neurotoxin type A (Clostridium botulinum), sequence (P0DPI0 whole entry, looked up): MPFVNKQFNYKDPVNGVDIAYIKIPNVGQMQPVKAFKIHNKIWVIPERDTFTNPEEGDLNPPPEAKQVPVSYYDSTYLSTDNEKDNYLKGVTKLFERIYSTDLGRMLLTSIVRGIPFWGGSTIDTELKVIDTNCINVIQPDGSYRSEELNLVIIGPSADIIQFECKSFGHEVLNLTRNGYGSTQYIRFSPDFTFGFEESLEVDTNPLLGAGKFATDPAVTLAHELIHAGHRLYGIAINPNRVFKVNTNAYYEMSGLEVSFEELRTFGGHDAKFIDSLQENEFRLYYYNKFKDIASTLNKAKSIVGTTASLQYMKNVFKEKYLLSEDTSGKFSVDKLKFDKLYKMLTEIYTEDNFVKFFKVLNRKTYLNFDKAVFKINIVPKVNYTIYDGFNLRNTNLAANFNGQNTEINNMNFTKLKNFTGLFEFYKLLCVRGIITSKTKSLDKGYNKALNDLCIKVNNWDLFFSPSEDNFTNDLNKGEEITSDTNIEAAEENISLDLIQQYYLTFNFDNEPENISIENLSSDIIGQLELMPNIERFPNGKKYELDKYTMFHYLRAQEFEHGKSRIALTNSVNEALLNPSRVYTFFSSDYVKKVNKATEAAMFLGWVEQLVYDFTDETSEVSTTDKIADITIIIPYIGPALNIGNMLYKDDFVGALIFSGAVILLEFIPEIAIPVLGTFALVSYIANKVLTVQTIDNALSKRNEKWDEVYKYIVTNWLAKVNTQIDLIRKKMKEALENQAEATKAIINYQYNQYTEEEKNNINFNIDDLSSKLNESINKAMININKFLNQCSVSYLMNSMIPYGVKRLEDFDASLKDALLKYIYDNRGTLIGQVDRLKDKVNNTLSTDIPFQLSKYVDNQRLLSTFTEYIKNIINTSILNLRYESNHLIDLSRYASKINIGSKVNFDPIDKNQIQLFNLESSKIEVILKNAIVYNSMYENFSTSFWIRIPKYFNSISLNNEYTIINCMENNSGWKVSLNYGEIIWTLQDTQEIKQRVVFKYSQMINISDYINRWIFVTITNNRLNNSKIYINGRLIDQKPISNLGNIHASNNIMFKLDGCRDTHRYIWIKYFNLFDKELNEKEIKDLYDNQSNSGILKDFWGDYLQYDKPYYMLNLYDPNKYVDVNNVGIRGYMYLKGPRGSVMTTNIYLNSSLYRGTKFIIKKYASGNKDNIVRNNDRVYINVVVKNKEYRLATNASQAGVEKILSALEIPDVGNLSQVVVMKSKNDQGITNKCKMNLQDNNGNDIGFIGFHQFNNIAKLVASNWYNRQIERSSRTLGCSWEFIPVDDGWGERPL
Beta-adrenergic receptor kinase 1 (Homo sapiens), sequence (P25098 whole entry, looked up): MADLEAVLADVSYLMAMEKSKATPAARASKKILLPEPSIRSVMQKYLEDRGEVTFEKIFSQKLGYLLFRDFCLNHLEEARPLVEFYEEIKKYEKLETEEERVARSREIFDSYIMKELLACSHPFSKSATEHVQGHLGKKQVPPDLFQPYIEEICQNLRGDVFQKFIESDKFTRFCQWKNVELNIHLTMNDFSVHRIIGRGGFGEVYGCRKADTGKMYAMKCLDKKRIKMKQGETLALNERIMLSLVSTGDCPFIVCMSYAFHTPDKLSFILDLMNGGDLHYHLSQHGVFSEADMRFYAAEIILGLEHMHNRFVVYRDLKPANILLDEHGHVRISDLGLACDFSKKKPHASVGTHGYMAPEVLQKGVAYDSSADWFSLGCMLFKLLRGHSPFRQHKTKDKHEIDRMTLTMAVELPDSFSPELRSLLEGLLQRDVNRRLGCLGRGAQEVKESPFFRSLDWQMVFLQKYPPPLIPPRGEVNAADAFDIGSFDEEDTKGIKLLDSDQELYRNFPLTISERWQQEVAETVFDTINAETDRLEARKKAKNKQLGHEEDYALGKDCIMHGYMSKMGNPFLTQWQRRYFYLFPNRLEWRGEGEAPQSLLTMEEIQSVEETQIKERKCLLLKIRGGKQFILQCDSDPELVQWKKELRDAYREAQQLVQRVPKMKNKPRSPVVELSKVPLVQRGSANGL
ATP-binding cassette sub-family B member 6 (Homo sapiens), sequence (Q9NP58 whole entry, looked up): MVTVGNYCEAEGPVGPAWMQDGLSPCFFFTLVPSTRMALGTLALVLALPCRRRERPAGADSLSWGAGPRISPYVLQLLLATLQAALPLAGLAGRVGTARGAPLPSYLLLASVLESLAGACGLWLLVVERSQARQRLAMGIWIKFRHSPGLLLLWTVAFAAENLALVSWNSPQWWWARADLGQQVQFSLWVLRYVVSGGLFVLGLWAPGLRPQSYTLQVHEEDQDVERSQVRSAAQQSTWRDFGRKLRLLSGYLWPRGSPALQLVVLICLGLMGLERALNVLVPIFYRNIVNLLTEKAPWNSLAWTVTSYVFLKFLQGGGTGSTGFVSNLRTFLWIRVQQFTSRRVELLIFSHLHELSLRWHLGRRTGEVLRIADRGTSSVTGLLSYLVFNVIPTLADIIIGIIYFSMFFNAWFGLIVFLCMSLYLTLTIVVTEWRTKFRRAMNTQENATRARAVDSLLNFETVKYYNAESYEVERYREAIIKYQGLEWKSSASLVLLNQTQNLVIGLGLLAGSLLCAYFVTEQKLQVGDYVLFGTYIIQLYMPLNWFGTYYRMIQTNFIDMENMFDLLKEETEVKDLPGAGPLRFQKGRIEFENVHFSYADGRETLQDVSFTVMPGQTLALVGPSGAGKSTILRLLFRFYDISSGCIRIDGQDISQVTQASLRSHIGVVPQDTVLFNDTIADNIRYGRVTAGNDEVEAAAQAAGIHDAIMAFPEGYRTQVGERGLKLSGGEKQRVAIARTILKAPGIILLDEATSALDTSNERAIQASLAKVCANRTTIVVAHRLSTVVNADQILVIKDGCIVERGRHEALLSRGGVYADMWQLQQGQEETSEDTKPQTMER
Beta-2 adrenergic receptor (Homo sapiens), sequence (P07550 whole entry, looked up): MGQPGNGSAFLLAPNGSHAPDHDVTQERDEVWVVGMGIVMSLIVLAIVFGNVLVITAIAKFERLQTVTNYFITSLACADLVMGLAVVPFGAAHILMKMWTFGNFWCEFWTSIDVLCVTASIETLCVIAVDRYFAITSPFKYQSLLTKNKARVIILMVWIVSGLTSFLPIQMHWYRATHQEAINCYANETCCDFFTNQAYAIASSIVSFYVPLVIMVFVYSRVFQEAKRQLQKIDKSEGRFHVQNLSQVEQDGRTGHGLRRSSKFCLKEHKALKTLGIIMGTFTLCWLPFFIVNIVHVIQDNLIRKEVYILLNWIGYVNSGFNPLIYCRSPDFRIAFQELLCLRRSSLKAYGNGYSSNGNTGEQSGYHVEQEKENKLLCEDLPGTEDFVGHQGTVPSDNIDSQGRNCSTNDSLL

CC12CN3CC(C)(CN(C1)C3c1cccs1)C2=O (stereo not given)
percent of DMSO control GFP [1]: 101% (inactive) | GFP response vs DMSO [2]: 99.3% (inactive) | percent response of DMSO control [3]: 109% (inactive) | GFP response vs DMSO [4]: 97.3% (inactive) | GFP response, % of DMSO [5]: 107% (inactive) | double positive events [6]: 63% | vesicle binding response [6]: 181% (inactive) | inhibition [7]: -9.79% (inactive) | superoxide response (% of plate) [8]: 102% (inactive) | aptamer binding inhibition [9]: 4% (inactive) | response [10]: -0.2% (inactive) | inhibition [11]: -2.92% (inactive) | response [12]: -1.09% (inactive) | binding (% of control) [13]: 99.3% (inactive) | inhibition [14]: -2.3% (inactive) | inhibition [15]: -0.1% (inactive) | inhibition [16]: -4.2% (inactive) | efflux inhibition (fraction of control) [17]: 0.05 (inactive) | inhibition [18]: 6% (inactive) | differentiation response [19]: -7.57% (inactive)

CCCC[N+]1(C)[C@@H]2CC(OC(=O)[C@H](CO)c3ccccc3)C[C@H]1[C@@H]1O[C@@H]12 (stereo not given in full)
percent of DMSO control GFP [1]: 107% (inactive) | GFP response vs DMSO [2]: 109% (inactive) | percent response of DMSO control [3]: 106% (inactive) | GFP response vs DMSO [4]: 112% (inactive) | GFP response, % of DMSO [5]: 111% (inactive) | double positive events [6]: 59.9% | vesicle binding response [6]: 150% (inactive) | inhibition [7]: -15.8% (inactive) | superoxide response (% of plate) [8]: 97.4% (inactive) | aptamer binding inhibition [9]: 4% (inactive) | response [10]: -2.08% (inactive) | inhibition [11]: 0.96% (inactive) | response [12]: -3.56% (inactive) | binding (% of control) [13]: 96.4% (inactive) | inhibition [14]: 1.1% (inactive) | inhibition [15]: 0.2% (inactive) | inhibition [16]: -5.3% (inactive) | efflux inhibition (fraction of control) [17]: 0.3 (inactive) | inhibition [18]: 28% (inactive) | differentiation response [19]: 13% (inactive)

C[C@H]1CC[C@@]2(C)[C@@H](CC[C@@H]3[C@@H]2CC[C@]2(C)[C@@H](O)CC[C@@H]32)C1
percent of DMSO control GFP [1]: 99.9% (inactive) | GFP response vs DMSO [2]: 103% (inactive) | percent response of DMSO control [3]: 92% (inactive) | GFP response vs DMSO [4]: 137% (inactive) | GFP response, % of DMSO [5]: 102% (inactive) | double positive events [6]: 61% | vesicle binding response [6]: 376% (inactive) | inhibition [7]: 6.4% (inactive) | superoxide response (% of plate) [8]: 97.5% (inactive) | aptamer binding inhibition [9]: 0% (inactive) | response [10]: 8.67% (inactive) | inhibition [11]: -8.56% (inactive) | response [12]: 1.08% (inactive) | binding (% of control) [13]: 99.5% (inactive) | inhibition [14]: 2% (inactive) | inhibition [15]: 1.1% (inactive) | inhibition [16]: -4.7% (inactive) | efflux inhibition (fraction of control) [17]: -0.03 (inactive) | inhibition [18]: -3% (inactive) | differentiation response [19]: -8.8% (inactive)

Cn1c(O)c(C=NCCc2c[nH]c3ccccc23)c(=O)n(C)c1=O
percent of DMSO control GFP [1]: 100% (inactive) | GFP response vs DMSO [2]: 111% (inactive) | percent response of DMSO control [3]: 97.7% (inactive) | GFP response vs DMSO [4]: 120% (inactive) | GFP response, % of DMSO [5]: 110% (inactive) | double positive events [6]: 76.2% | vesicle binding response [6]: 17400% (inactive) | inhibition [7]: 5.03% (inactive) | superoxide response (% of plate) [8]: 106% (inactive) | aptamer binding inhibition [9]: 5% (inactive) | response [10]: -8.95% (inactive) | inhibition [11]: -3.21% (inactive) | response [12]: 3.13% (inactive) | binding (% of control) [13]: 96.8% (inactive) | inhibition [14]: -1.3% (inactive) | inhibition [15]: 1.4% (inactive) | inhibition [16]: -1.6% (inactive) | efflux inhibition (fraction of control) [17]: -0.06 (inactive) | inhibition [18]: 6% (inactive) | differentiation response [19]: -23.2% (inactive)

CC(C)C(=O)Nc1ccc(S(=O)(=O)N2CC3CC(C2)c2cccc(=O)n2C3)cc1 (stereo not given)
percent of DMSO control GFP [1]: 97.4% (inactive) | GFP response vs DMSO [2]: 95.2% (inactive) | percent response of DMSO control [3]: 104% (inactive) | GFP response vs DMSO [4]: 86.3% (inactive) | GFP response, % of DMSO [5]: 93.1% (inactive) | double positive events [6]: 58.5% | vesicle binding response [6]: 184% (inactive) | inhibition [7]: -5.89% (inactive) | superoxide response (% of plate) [8]: 106% (inactive) | aptamer binding inhibition [9]: 3% (inactive) | response [10]: -5.34% (inactive) | inhibition [11]: 10.6% (inactive) | response [12]: -0.52% (inactive) | binding (% of control) [13]: 100% (inactive) | inhibition [14]: 4.8% (inactive) | inhibition [15]: 0.5% (inactive) | inhibition [16]: 0.3% (inactive) | efflux inhibition (fraction of control) [17]: -0.24 (inactive) | inhibition [18]: 2% (inactive) | differentiation response [19]: 13.6% (inactive)

CCn1c(O)c(C(=O)CC2NCCc3ccccc32)c(=O)n(CC)c1=S (stereo not given)
percent of DMSO control GFP [1]: 95.2% (inactive) | GFP response vs DMSO [2]: 118% (inactive) | percent response of DMSO control [3]: 97.7% (inactive) | GFP response vs DMSO [4]: 132% (inactive) | GFP response, % of DMSO [5]: 101% (inactive) | double positive events [6]: 55.8% | vesicle binding response [6]: 186% (inactive) | inhibition [7]: -7.25% (inactive) | superoxide response (% of plate) [8]: 113% (inactive) | aptamer binding inhibition [9]: 1% (inactive) | response [10]: 20.4% (inactive) | inhibition [11]: 5.21% (inactive) | response [12]: 1.26% (inactive) | binding (% of control) [13]: 102% (inactive) | inhibition [14]: 2.4% (inactive) | inhibition [15]: 1.1% (inactive) | inhibition [16]: -11.5% (inactive) | efflux inhibition (fraction of control) [17]: -0.03 (inactive) | inhibition [18]: -11% (inactive) | differentiation response [19]: -15.2% (inactive)

COc1ccc(CN2CC3CC(C2)c2cccc(=O)n2C3)cc1OC (stereo not given)
percent of DMSO control GFP [1]: 105% (inactive) | GFP response vs DMSO [2]: 101% (inactive) | percent response of DMSO control [3]: 95.4% (inactive) | GFP response vs DMSO [4]: 84.1% (inactive) | GFP response, % of DMSO [5]: 95.1% (inactive) | double positive events [6]: 60.2% | vesicle binding response [6]: 170% (inactive) | inhibition [7]: 14.1% (inactive) | superoxide response (% of plate) [8]: 93% (inactive) | aptamer binding inhibition [9]: 0% (inactive) | response [10]: 2.8% (inactive) | inhibition [11]: -0.56% (inactive) | response [12]: 1% (inactive) | binding (% of control) [13]: 100% (inactive) | inhibition [14]: 1.7% (inactive) | inhibition [15]: -1.2% (inactive) | inhibition [16]: -0.8% (inactive) | efflux inhibition (fraction of control) [17]: 0.39 (inactive) | inhibition [18]: 8% (inactive) | differentiation response [19]: 4.15% (inactive)

CC(=O)OC1C2CCC1C(N1CCCC1)CC2 (stereo not given)
percent of DMSO control GFP [1]: 98.7% (inactive) | GFP response vs DMSO [2]: 106% (inactive) | percent response of DMSO control [3]: 97.7% (inactive) | GFP response vs DMSO [4]: 104% (inactive) | GFP response, % of DMSO [5]: 115% (inactive) | double positive events [6]: 67.3% | vesicle binding response [6]: 162% (inactive) | inhibition [7]: 9.1% (inactive) | superoxide response (% of plate) [8]: 91.4% (inactive) | aptamer binding inhibition [9]: 0% (inactive) | response [10]: -10.9% (inactive) | inhibition [11]: -16% (inactive) | response [12]: -1.91% (inactive) | binding (% of control) [13]: 103% (inactive) | inhibition [14]: -2.3% (inactive) | inhibition [15]: -0.8% (inactive) | inhibition [16]: -5.2% (inactive) | efflux inhibition (fraction of control) [17]: -0.04 (inactive) | inhibition [18]: 3% (inactive) | differentiation response [19]: -12.9% (inactive)
